From PubChem BioAssay (NCATS)
Inconclusive results are not listed. Active and inactive are the calls of the source. Calls come from the whole dose curve; as a rule, active = well fitted inhibition curve with a large enough effect; inconclusive = small, poorly fitted or top-dose-only effect; inactive = flat fitted curve, though single readings scatter.

test system: HaCat; assay: Cytotoxic Profiling of Annotated Libraries Using Quantitative High-Throughput Screening (AID 1296008); details: Five cell lines viability, CellTiter-Glo ATP luminescence, 48-72 h; max response: active compounds read low; note: nearly all actives have a fitted effect of over 60% in size
Method in brief: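 Compounds were pin-transferred onto cells and incubated 48 or 72 hr at 37 degree Celsius, 95% humidity. CellTiter-Glo was added, plates sat 10 min at room temperature, then ATP-coupled luminescence was imaged as the viability read-out.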
% is set by controls: 0 for no effect and ±100 for the full control effect.

Compound | max response
COc1ccc(CC2NCCc3c2[nH]c2ccc(C)cc32)cc1OC (stereo unspecified) | -6.85% (inactive)
O=C(NOCC(O)CO)c1ccc(F)c(F)c1Nc1ccc(I)cc1F (stereo unspecified) | -79.3% (inactive)
O=C(CCCCN1CCOCC1)Nc1ccc(-c2cccnc2)cc1 | -1.44% (inactive)
CC(=O)O[C@@H]1[C@@H](CO)O[C@@](CO)(O[C@H]2O[C@H](COC(=O)/C=C/c3ccccc3)[C@@H](O)[C@H](O)[C@H]2O)[C@H]1O | -9.37% (inactive)
CC12CCC(C(OC3OC(COC4OCC(O)(CO)C4O)C(O)C(O)C3O)C1)C(C)(C)O2 (stereo unspecified) | -11.8% (inactive)
CC(C)C1=CC2C(CC[C@]2(C)O)[C@](C)(O)CC1 (stereo partly specified) | 2.33% (inactive)
C=C1C(=O)OC2CC3(C)C(CC12)C(C)=CC(O)C3OC(C)=O (stereo unspecified) | 3.89% (inactive)
CC1CCC2(CO)C(C(=O)O)=CCCC2C1(C)CCc1ccoc1 (stereo unspecified) | -11.9% (inactive)
CC(C)=CCC[C@](C)(O[C@@H]1O[C@H](CO[C@@H]2O[C@H](CO)[C@@H](O)[C@H](O)[C@H]2O)[C@@H](O)[C@H](O)[C@H]1O)C1CC[C@]2(C)[C@@H]1[C@H](O)CC1[C@@]3(C)CC[C@H](O[C@@H]4O[C@H](CO)[C@@H](O)[C@H](O)[C@H]4O[C@@H]4O[C@H](CO)[C@@H](O)[C@H](O)[C@H]4O)C(C)(C)[C@@H]3CC[C@]12C (stereo partly specified) | 3.42% (inactive)
[N-]=[N+]=N[C@]1(CO)O[C@@H](n2ccc(=O)[nH]c2=O)[C@@H](O)[C@@H]1O | 4.64% (inactive)
CC1=CC(=O)CC(C)(C)[C@@]1(O)CC[C@@H](C)O[C@@H]1O[C@H](CO)[C@@H](O)[C@H](O)[C@H]1O | -28.9% (inactive)
